Data reported in PubChem BioAssay.
Calls of active or inactive are those of the source.

Assays:
Albumin (Bos taurus) = Albumin (Bos taurus) (UniProt P02769); experiment: bovine serum albumin binders on microarray, profiling panel, artefact control for SMM control protein annotation, biochemical, small-molecule microarray, Alexa647 label, 635/667 nm fluorescence (AID 1118); conditions: BSA-A647 binding, fluorescence 635 nm, higher = more signal;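 note: score merges 667 nm emission intensity and signal-to-noise per printed compound spot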
Chain of Albumin (Bos taurus) (P02769 whole entry, looked up): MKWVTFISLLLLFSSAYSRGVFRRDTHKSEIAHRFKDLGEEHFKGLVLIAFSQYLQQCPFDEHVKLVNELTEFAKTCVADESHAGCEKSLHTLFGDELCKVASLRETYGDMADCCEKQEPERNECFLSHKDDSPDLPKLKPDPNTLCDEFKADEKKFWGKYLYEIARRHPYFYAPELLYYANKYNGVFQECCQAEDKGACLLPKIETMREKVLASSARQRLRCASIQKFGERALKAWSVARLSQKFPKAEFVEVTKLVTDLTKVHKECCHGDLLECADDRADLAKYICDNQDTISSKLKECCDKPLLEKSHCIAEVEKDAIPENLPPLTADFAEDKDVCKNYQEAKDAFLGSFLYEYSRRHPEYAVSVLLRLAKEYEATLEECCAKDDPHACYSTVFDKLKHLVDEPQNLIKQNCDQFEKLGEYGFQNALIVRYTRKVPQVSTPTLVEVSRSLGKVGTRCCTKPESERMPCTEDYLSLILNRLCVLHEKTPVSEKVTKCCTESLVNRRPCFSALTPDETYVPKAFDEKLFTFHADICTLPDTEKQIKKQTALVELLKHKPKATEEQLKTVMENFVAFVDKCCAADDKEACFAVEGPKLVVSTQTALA

[1] = small-molecule microarray binders of probe aXIP, primary screen, biochemical, NeuroSMM set, 635/667 nm fluorescence (AID 1119); conditions: higher = more signal, called active from +8 up or from −8 down;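 note: probe is the protein aXip251-270 applied at 1 µg/mL to compound-printed slides; binding of probe to printed compounds measured as 667 nm fluorescence plus signal to noise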
[2] = small-molecule binders of probe aNOTCH3, primary screen, biochemical, small-molecule microarray, 635/667 nm fluorescence (AID 1120); conditions: higher = more signal;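 note: probe is a biotin-tagged antibody raised against NOTCH3 rather than NOTCH3 protein; score merges spot fluorescence near 667 nm with spot signal to noise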
[3] = small-molecule binders of probe aNOTCH2, primary screen, biochemical, small-molecule microarray, 635/667 nm fluorescence (AID 1121); conditions: higher = more signal;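 note: score merges feature fluorescence read at 667 nm with its signal to noise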
[4] = target: Carbonic anhydrase 2 (Homo sapiens) (UniProt P00918); experiment: CAII small-molecule binders, profiling panel, biochemical, small-molecule microarray, Alexa647-labelled CAII (AID 1122); conditions: CAII-A647 binding fluorescence, higher = more signal
[5] = COS7 lysate on small-molecule microarray, probe aHis, 635 nm (AID 1123); conditions: COS7 cell lysate, fluorescence, higher = more signal;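 note: z-score combines 667nm fluorescence intensity with signal-to-noise per printed compound spot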
[6] = compound binding in COS7 lysate, probe aLAP1, primary screen, cell lysate, small-molecule microarray (AID 1124); conditions: probe aLAP1, fluorescence, higher = more signal;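 note: lysate comes from COS7 cells expressing LAP1 and is applied at 0.3 µg/mL; score merges spot fluorescence near 667 nm with signal-to-noise over triplicate slides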
Sam68 (KHDRBS1) = experiment: Sam68 small-molecule binders, primary screen, biochemical, small-molecule microarray, 635 nm fluorescence (AID 1125); conditions: small-molecule microarray binding, higher = more signal;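 note: score merges 667 nm channel intensity with signal to noise over triplicate slides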
[7] = tested on: Chordin-like protein 2 (CHRDL2); experiment: CHRDL2 small-molecule binders, primary screen, biochemical, small-molecule microarray, 635 nm fluorescence (AID 1126); conditions: small-molecule microarray binding, fluorescence 635 nm; higher = more signal;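 note: printed compound slides probed with Chrdl2 protein at 4 µg/mL for 1 h at 4 C; score merges 667 nm emission intensity with signal to noise over three replicate slides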
[8] = target: Concanavalin-A (Canavalia ensiformis) (UniProt P02866); experiment: ConA small-molecule binders, primary screen, artefact control for SMM control protein annotation, biochemical, small-molecule microarray, Alexa647 label, 635 nm (AID 1127); conditions: ConA-A647 binding fluorescence, higher = more signal;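 note: z combines 667 nm emission intensity with signal-to-noise across three replicate slides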
Chain of Concanavalin-A (Canavalia ensiformis) (P02866 whole entry, looked up): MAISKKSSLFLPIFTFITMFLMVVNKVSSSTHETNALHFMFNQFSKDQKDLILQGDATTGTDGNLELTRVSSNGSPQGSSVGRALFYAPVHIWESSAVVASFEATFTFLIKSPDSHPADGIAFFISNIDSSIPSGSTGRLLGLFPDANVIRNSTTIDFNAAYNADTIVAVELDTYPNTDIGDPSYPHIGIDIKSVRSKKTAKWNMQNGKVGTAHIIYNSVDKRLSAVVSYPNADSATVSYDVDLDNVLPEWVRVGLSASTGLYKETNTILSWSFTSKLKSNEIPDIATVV

| Structure (SMILES) | composite z-score (Albumin (Bos taurus)) | composite Z-score [1] | composite z-score [2] | composite z-score [3] | composite z-score [4] | composite z-score [5] | composite z-score [6] | composite z-score (Sam68 (KHDRBS1)) | composite z-score [7] | composite z-score [8] |
| --- | --- | --- | --- | --- | --- | --- | --- | --- | --- | --- |
| CN(C)CCCC[C@@H]1NC(=O)[C@@H]2C[C@H](C(=O)NCc3ccc(F)cc3)[C@H](c3ccc(O)cc3)N2C1=O | -0.16 | 0.0275 (inactive) | 0.0562 | -0.0974 | 0.609 | 0.901 | 0.339 | 0.17 | 0.0978 | 0.911 |
| CO[C@H]1O[C@H](CO)[C@@H](OC(=O)Nc2ccc(C(F)(F)F)cc2)[C@H](OC(=O)Nc2ccccc2-c2ccccc2)[C@@H]1OC(=O)Nc1ccccc1-c1ccccc1 | 0.816 | 0.0336 (inactive) | 0.387 | -0.0496 | 0.647 | 2.21 | 0.818 | 1.29 | 0.102 | 1.15 |
| CC(C)[C@@H](C(=O)O)n1cc(-c2ccccc2)nn1 | 0.739 | 0.0388 (inactive) | -0.0225 | -0.0454 | 0.39 | 0.575 | 0.547 | 1.06 | -0.145 | 1.12 |
| [N-]=[N+]=NCc1ccccc1C[C@@]1(C(=O)O)N=C(c2ccc(OCCCO)cc2)O[C@@H]1c1ccccc1CN=[N+]=[N-] | 0.516 | 0.259 (inactive) | 0.244 | -0.0716 | 0.573 | 0.0091 | 0.0036 | 1.31 | -0.0541 | 1.11 |
| CC(C)CNC(=O)[C@@H]1c2ccccc2C(=O)N(C(C)C)[C@H]1c1ccc(CO)cc1 | 0.121 | 0.337 (inactive) | -0.153 | -0.0454 | 0.757 | 0.435 | 1.25 | -0.463 | 0.0021 | -1.56 |
| COC(=O)[C@@]1(Cc2ccc(OC)cc2)[C@H]2c3cc(C(=O)N(C)C)n(Cc4ccsc4Br)c3C[C@H]2CN1C(=O)c1ccccc1 | 0.968 | -0.362 (inactive) | 0.69 | 0.371 | 0.898 | 1.65 | 0.107 | 0.399 | -0.0018 | 0.852 |
| CCOC(=O)C[C@H]1[C@H](OC(=O)Cc2ccc3c(c2)OCO3)[C@@H](NC(=O)c2ccccc2)c2cc(OCCCO)ccc2N1C(=O)Cc1ccc(OC)cc1 | 0.521 | -0.751 (inactive) | -0.116 | -0.0974 | 0.544 | 1.04 | -0.0337 | 0.683 | -0.302 | 0.808 |
| CCCCNC(=O)c1ccc(C#C[Si](C)(C)C)c(OC(C)=O)c1 | -0.175 | 0.378 (inactive) | -0.0328 | -0.154 | -0.14 | 0.353 | 0.0462 | 0.469 | 0.782 | 0.0668 |
| CCCC[C@H]1OB(O)C[C@H]2C1=C(COC)C[C@H]1C(=O)C=CC(=O)[C@H]12 | -0.183 | 0.727 (inactive) | 0.029 | 0.144 | -0.104 | -0.279 | -0.236 | 0.684 | 0.676 | 0.486 |
| COc1ccccc1CN1C(=O)c2ccccc2[C@@H](C(=O)NCCCN(C)C)[C@@H]1c1ccc(CO)cc1 | 0.303 | 0.0241 (inactive) | -0.2 | -0.152 | 0.733 | -0.171 | 0.323 | -2.03 | 0.288 | 0.343 |
| CC(C)C(=C=CC[C@@H](O)c1ccccc1OCCO)C[C@@H](O)c1cc(Cl)cc(Cl)c1O | 0.77 | -0.235 (inactive) | 0.156 | -0.147 | 0.68 | 1.76 | 0.632 | 1.26 | 0.784 | 0.612 |
| CN1C(=O)[C@]2(CCC(=O)OC(C)(C)C)N=C(c3ccc(OCCCO)cc3)O[C@@H]2c2ccccc21 | 0.272 | 0.0786 (inactive) | -0.117 | -0.12 | 0.709 | 2.69 | -0.313 | 1.28 | 0.149 | 1.12 |
| CCCCC(=C=CC[C@H](O)c1ccc(OCCO)cc1)C[C@H](O)c1ccccn1 | -0.273 | 0.611 (inactive) | 0.102 | -0.0614 | 0.562 | 1.04 | 0.967 | 1.18 | 0.0162 | 0.544 |
| C=CC[C@]1(C(=O)NCCCOC)N=C(c2ccc(OCCCO)cc2)O[C@H]1c1ccccc1 | 0.812 | -0.397 (inactive) | 0.0522 | -0.131 | 0.783 | 2.66 | 0.648 | 1.07 | -1.08 | 0.335 |
| CN1C(=O)C2C=CC(C(O)c3ccc(-c4ccccc4)s3)N(Nc3ccccc3)C2C1=O (stereo not given) | 0.945 | 0.498 (inactive) | 0.403 | 0.135 | 0.714 | 1.94 | 0.32 | 1.24 | -0.121 | 1.15 |
